PubChem BioAssay (NCATS)
Results filed as inconclusive are left out. Values without a mark were called inactive. Activity calls are given as the source filed them. Calls follow the shape of the dose curve; as a rule, active = well fitted cell-killing curve with a large enough effect; inconclusive = small, poorly fitted or top-dose-only effect, or effect the other way; inactive = no such curve, though single readings can be large or run the other way.

Experiment: Quantitative High-Throughput drug screen in 47 multiple myeloma cell lines against the NCATS MIPE library collection: KMS28BM_JCRB cell viability assay (AID 1919874); also: nearly all actives have a fitted effect of over 35% in size
Details: CellTiter-Glo ATP, 48 h; series mostly up to 45.8 µM; viability, % of control: at the top concentration
In short: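 Plated at 500 cells per well, myeloma lines received MIPE 4.0 compounds by pin tool. Following 48 h culture at 37 °C, CellTiter-Glo luminescence gave viability relative to DMSO and media-only controls.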
Potency is read from the fitted curve at half-maximal effect.

| SMILES | viability, % of control | Potency |
| --- | --- | --- |
| CC(=O)OCC1=C(C(=O)O)N2C(=O)[C@@H](N)[C@@H]2SC1 | 117% |  |
| Cc1c(C(=O)c2cccc3ccccc23)c2cccc3c2n1[C@H](CN1CCOCC1)CO3 |  | 23.5 µM (active) |
| CCOC(=O)c1c(C(C#N)=CN)c2ccc(Cl)c(Cl)c2n1C | 121% |  |
| COc1cc([C@@H]2c3cc4c(cc3[C@@H](O)C3COC(=O)C32)OCO4)cc(OC)c1O (some centres not stated) |  | 0.0033 µM (active) |
| C=C[C@@H]1CN2CCC1C[C@@H]2[C@@H](O)c1ccnc2ccccc12 (some centres not stated) |  | 23.5 µM (active) |
| C[C@]12CC[C@H]3[C@@H](CCC4=CC(=O)CC[C@@]43C)[C@H]1CC[C@H]2OC(=O)CCC1CCCC1 | 135% |  |
| O=C(NCC1CCOCC1)c1cnc(Nc2ccc(Cl)cc2Cl)nc1C(F)(F)F | 94.1% |  |
| Cc1ccccc1-n1c(Cn2cnc3c(N)ncnc32)nc2cccc(C)c2c1=O |  | 0.372 µM (active) |
| CN[C@@H]1Cc2cccc3[nH]c(=O)n(c23)C1 | 109% |  |
| O=C1CCC[C@@H]2[C@H]3CCCN4CCC[C@@H](CN12)[C@@H]34 | 71.7% |  |
| COc1ccc(N(C(=O)Oc2c(C)cccc2C)c2ccnc(Nc3ccc(N4CCN(C)CC4)cc3)n2)c(OC)c1 |  | 7.43 µM (active) |
| C[C@]12Cc3cn[nH]c3C[C@@H]1CC[C@@H]1[C@H]2CC[C@@]2(C)[C@H]1CC[C@]2(C)O | 120% |  |
| CCNC(=O)CC1N=C(c2ccc(Cl)cc2)c2cc(OC)ccc2-n2c(C)nnc21 (configuration not stated) |  | 18.7 µM (active) |
| C[C@]12COC(=O)C[C@@H]1CC[C@@H]1[C@H]2CC[C@@]2(C)[C@H]1CC[C@]2(C)O | 104% |  |
| C=CCON=C(C[C@H]1O[C@@H]2O[C@]3(C)CC[C@@H]4[C@H](C)CC[C@@H]([C@H]1C)[C@@]24OO3)[C@H]1O[C@@H]2O[C@]3(C)CC[C@H]4[C@H](C)CC[C@@H]([C@@H]1C)[C@@]24OO3 |  | 0.332 µM (active) |
| c1cc2c(cc1[C@H]1OC[C@H]3[C@H]1CO[C@H]3c1ccc3c(c1)OCO3)OCO2 | 113% |  |
| C[C@]12CC[C@@H]3[C@@H](CCC4=CC(=O)CC[C@@H]43)[C@@H]1CC[C@@H]2OC(=O)CCc1ccccc1 | 119% |  |
| Cc1nc(-c2ccc(-c3ccc(C(=O)N4CCc5cc6c(cc54)C4(CCN(C)CC4)CO6)cc3)c(C)c2)no1 | 135% |  |
| Cc1c(C(=O)Nc2cccc(C(F)(F)F)c2)cc(-c2ccccc2)n1CCCN1CCOCC1 |  | 5.9 µM (active) |
| N#C[C@H](O[C@@H]1O[C@H](CO[C@@H]2O[C@H](CO)[C@H](O)[C@H](O)[C@H]2O)[C@H](O)[C@H](O)[C@H]1O)c1ccccc1 |  | 18.7 µM (active) |
| CCOP(=O)(OCC)C(C)NC(=O)N(CCCl)N=O (configuration not stated) | 112% |  |
| COC[C@H]1OC(=O)c2coc3c2[C@@]1(C)C1=C(C3=O)[C@@H]2CC[C@H](O)[C@@]2(C)C[C@@H]1OC(C)=O |  | 9.35 µM (active) |
